Test results: PMC4336329 (PLoS ONE, 2015)
Hit rate of the full screen: of about 310,000 compounds, about 14,000 (4.5%) showed an effect of 50% or more. Effects have a minus sign here. The full list was thinned out, with strong results kept by preference.

What follows are compounds tested against human ether-à-go-go-related gene (hERG) potassium channel (human, UniProt Q12809) (assay: primary screen, population patch clamp on CHO cells stably expressing hERG; higher = less effect of the substance).
Chain of human ether-à-go-go-related gene (hERG) potassium channel (Q12809 whole entry, looked up): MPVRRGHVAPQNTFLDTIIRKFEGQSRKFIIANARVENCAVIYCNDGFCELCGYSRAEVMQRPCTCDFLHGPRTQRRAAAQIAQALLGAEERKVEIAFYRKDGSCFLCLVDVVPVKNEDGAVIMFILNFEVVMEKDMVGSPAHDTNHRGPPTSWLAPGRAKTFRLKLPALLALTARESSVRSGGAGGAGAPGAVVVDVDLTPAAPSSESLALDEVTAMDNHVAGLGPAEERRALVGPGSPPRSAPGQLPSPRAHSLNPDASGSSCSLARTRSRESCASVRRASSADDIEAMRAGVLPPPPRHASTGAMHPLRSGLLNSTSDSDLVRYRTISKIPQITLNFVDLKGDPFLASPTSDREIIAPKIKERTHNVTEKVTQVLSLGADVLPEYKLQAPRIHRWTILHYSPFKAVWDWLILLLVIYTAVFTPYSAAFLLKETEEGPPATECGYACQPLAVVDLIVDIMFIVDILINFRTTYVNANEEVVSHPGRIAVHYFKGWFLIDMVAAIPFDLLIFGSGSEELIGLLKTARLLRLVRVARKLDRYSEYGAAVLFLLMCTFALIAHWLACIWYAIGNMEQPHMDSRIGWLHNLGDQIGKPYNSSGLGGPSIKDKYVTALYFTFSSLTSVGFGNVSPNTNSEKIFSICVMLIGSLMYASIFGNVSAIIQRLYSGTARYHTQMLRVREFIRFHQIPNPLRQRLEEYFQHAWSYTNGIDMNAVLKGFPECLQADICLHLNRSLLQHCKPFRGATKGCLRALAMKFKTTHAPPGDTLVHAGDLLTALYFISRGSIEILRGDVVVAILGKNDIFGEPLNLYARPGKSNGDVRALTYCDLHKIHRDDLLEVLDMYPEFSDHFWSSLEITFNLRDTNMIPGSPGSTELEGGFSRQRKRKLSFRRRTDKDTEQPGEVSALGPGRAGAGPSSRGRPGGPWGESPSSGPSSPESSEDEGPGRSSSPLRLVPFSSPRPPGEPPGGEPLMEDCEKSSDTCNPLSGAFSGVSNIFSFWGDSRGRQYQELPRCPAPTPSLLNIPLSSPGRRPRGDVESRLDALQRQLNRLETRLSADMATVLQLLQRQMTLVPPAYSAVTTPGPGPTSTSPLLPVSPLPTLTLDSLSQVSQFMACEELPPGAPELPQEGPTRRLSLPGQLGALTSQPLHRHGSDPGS
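Also: peak tail current of the secondary pulse compared with the same well before compound.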

How did the “hERG current change (%, negative = inhibition) at 10uM” value turn out when `CC(C)N1CCN(Cc2cc(F)ccc2-n2cccn2)CC1CCO` (centres unmarked) was run?
Its value is 11.2%.

With `CC(C)CCn1c(=O)c2ccccc2n2c(CN3CCCC3)nnc12` as the compound, how does the “hERG current change (%, negative = inhibition) at 10uM” value read?
Its value is -2.3%.

With `O=C(c1nn(Cc2ccccc2)c(=O)c2ccccc12)N1CCN(C/C=C/c2ccccc2)CC1` as the compound, how does the “hERG current change (%, negative = inhibition) at 10uM” value read?
Its value is -57.7%.

For `CC1CC(C)CN(CC(O)COCc2ccccc2)C1.Cl` (centres unmarked), which “hERG current change (%, negative = inhibition) at 10uM” value is on record?
The value was -7.79%.

For `Cc1ccc(-c2cc(-c3ccccc3)no2)c(O)c1`, which “hERG current change (%, negative = inhibition) at 10uM” value is on record?
The value was 17.4%.

Which “hERG current change (%, negative = inhibition) at 10uM” value does the source give for `COc1ccc(CN2CCCC(C(=O)N(C)Cc3ccccc3)C2)cc1OC.O=C(O)C(=O)O` (centres unmarked) here?
The value was -71.1%.

For `COc1ccc(S(=O)(=O)N(CC(=O)NCc2cccnc2)Cc2ccccc2)cc1`, which “hERG current change (%, negative = inhibition) at 10uM” value is on record?
Its value is -76.5%.

Which “hERG current change (%, negative = inhibition) at 10uM” value does the source give for `CCOc1cccc(CN2CCC(Oc3ccc(C(=O)N4CCCC4)cc3)CC2)c1` here?
Its value is -27.4%.

Which “hERG current change (%, negative = inhibition) at 10uM” value does the source give for `O=C(Nc1ccccc1C(=O)Nc1ccc2c(c1)OCO2)c1cccs1` here?
Its value is 3.6%.

For `CCc1cccc(C)c1NC(=O)CSc1nc2ccc(N3C(=O)c4ccccc4C3=O)cc2s1`, which “hERG current change (%, negative = inhibition) at 10uM” value is on record?
Its value is 4.44%.

How did the “hERG current change (%, negative = inhibition) at 10uM” value turn out when `CC(C)CC(COCc1ccc(Cl)cc1)N1CCN(C(=O)c2cccc(C(F)(F)F)c2)CCC1=O` (centres unmarked) was run?
The value was -38.1%.

Which “hERG current change (%, negative = inhibition) at 10uM” value does the source give for `Cc1ccc(S(=O)(=O)N2CCOC23CCN(C(=O)c2ccc(Cl)cc2Cl)CC3)cc1` here?
Its value is -48.1%.

`Cc1ccc(N2CCOCC2)c2c1C(=O)c1ccccc1C2=O` was tested. Which “hERG current change (%, negative = inhibition) at 10uM” value did it give?
Its value is -19.1%.

Which “hERG current change (%, negative = inhibition) at 10uM” value does the source give for `CCS(=O)(=O)N1CCCC(C(=O)NCCc2ccc(OC)c(OC)c2)C1` (centres unmarked) here?
The value was 13.1%.

`CCc1ccc(N/C(=N/c2nc(C)cc(C)n2)NC(C)=O)cc1` was tested. Which “hERG current change (%, negative = inhibition) at 10uM” value did it give?
The value was -67%.

With `N#Cc1cccc(C(=O)N(CCc2ccccc2)Cc2cccs2)c1` as the compound, how does the “hERG current change (%, negative = inhibition) at 10uM” value read?
Its value is -53.3%.

How did the “hERG current change (%, negative = inhibition) at 10uM” value turn out when `CCCCCCn1c(CN2CCC(C)CC2)nc2c1c(=O)n(C)c(=O)n2C` was run?
Its value is -8.75%.

How did the “hERG current change (%, negative = inhibition) at 10uM” value turn out when `COc1ccc(/C=N/Nc2ccccn2)c(OC)c1OC` was run?
Its value is 3.27%.

For `CC(/C=C1\SC(=S)N(CCCC(=O)Nc2ccc(C(=O)O)c(O)c2)C1=O)=C\c1ccccc1`, which “hERG current change (%, negative = inhibition) at 10uM” value is on record?
Its value is 7.47%.

For `CC1=C(C(N)=O)C(c2ccccc2)n2nc(-c3ccncc3)nc2N1` (centres unmarked), which “hERG current change (%, negative = inhibition) at 10uM” value is on record?
Its value is 11.2%.

How did the “hERG current change (%, negative = inhibition) at 10uM” value turn out when `N#Cc1cc[n+](CC(=O)c2ccc(NC(=O)c3ccccc3)cc2)cc1.[Br-]` was run?
The value was -14.6%.

How did the “hERG current change (%, negative = inhibition) at 10uM” value turn out when `O=C(c1cc([N+](=O)[O-])ccc1Cl)N1CCN(c2ccccc2)CC1` was run?
Its value is -6.43%.

How did the “hERG current change (%, negative = inhibition) at 10uM” value turn out when `Cc1ccc(NC(=O)CCN2C(=O)C3C4CCC(C4)C3C2=O)cc1[N+](=O)[O-]` (centres unmarked) was run?
Its value is -0.749%.

Which “hERG current change (%, negative = inhibition) at 10uM” value does the source give for `Cc1ccc(S(=O)(=O)N2CCC(C(=O)OCC(=O)N(C)Cc3ccccc3)CC2)cc1C` here?
The value was -12%.

Which “hERG current change (%, negative = inhibition) at 10uM” value does the source give for `COc1cccc2c(=O)c3c([nH]c12)OC(C)(C)C3` here?
Its value is 13%.

How did the “hERG current change (%, negative = inhibition) at 10uM” value turn out when `CCOc1ccccc1C(=O)Nc1ccc2nc(N3CCN(c4ncccn4)CC3)cc(C)c2c1` was run?
Its value is -8.08%.

For `COc1ccc(OC)c(NC(=O)CSc2nnc(C3CCCCC3)o2)c1`, which “hERG current change (%, negative = inhibition) at 10uM” value is on record?
Its value is -19%.

`Cc1cc(C(=O)N2CCN(c3ncccn3)CC2)cs1` was tested. Which “hERG current change (%, negative = inhibition) at 10uM” value did it give?
The value was -15.6%.

Which “hERG current change (%, negative = inhibition) at 10uM” value does the source give for `CCOC(=O)C(NC(=O)CC)(Nc1ccccc1)C(F)(F)F` (centres unmarked) here?
Its value is 21.9%.

With `CC(C)NC(=O)COc1coc(CN2CCN(C(=O)c3ccco3)CC2)cc1=O` as the compound, how does the “hERG current change (%, negative = inhibition) at 10uM” value read?
Its value is 10.3%.

`CN(Cc1ccccc1)C(=O)CCC1CCN(C(=O)c2ccccc2C(F)(F)F)CC1` was tested. Which “hERG current change (%, negative = inhibition) at 10uM” value did it give?
Its value is 8.38%.

How did the “hERG current change (%, negative = inhibition) at 10uM” value turn out when `COc1ccc(C(=O)NC2CCN(CC(=O)Nc3c(C)cccc3C)CC2)cc1OC` was run?
Its value is 18.7%.

With `CC(=O)c1c(N2CCN(c3ccc(F)cc3)CC2)nc(=S)n(-c2ccccc2)c1C` as the compound, how does the “hERG current change (%, negative = inhibition) at 10uM” value read?
The value was -75%.

With `COc1ccc(C(=O)OC2CCCCC2CN(C)C)cc1.Cl` (centres unmarked) as the compound, how does the “hERG current change (%, negative = inhibition) at 10uM” value read?
Its value is 14.1%.

For `COC(=O)C1=C(N)Oc2cc(C)n(CC3CCCO3)c(=O)c2C1c1ccc(Cl)c(Cl)c1` (centres unmarked), which “hERG current change (%, negative = inhibition) at 10uM” value is on record?
The value was 3.95%.

Which “hERG current change (%, negative = inhibition) at 10uM” value does the source give for `Cc1nc(N2CCN(c3ccccn3)CC2)c2c(C)c(C(=O)Nc3ccc(F)cc3F)sc2n1` here?
The value was -57.9%.

With `O=C(Cc1ccccc1)N1CCN=C1SCc1cccc([N+](=O)[O-])c1` as the compound, how does the “hERG current change (%, negative = inhibition) at 10uM” value read?
Its value is -22.6%.

With `O=C(NCCN1CCN(c2ccccc2)CC1)Nc1cccc(Br)c1` as the compound, how does the “hERG current change (%, negative = inhibition) at 10uM” value read?
Its value is -58.1%.

Which “hERG current change (%, negative = inhibition) at 10uM” value does the source give for `O=c1c2ccccc2nc2n1C(CSc1ccc(F)cc1)CS2` (centres unmarked) here?
The value was -33.3%.

For `O=C1CCC(CCC(=O)N2CCCC(C(=O)c3ccc4c5c(cccc35)CC4)C2)=NN1` (centres unmarked), which “hERG current change (%, negative = inhibition) at 10uM” value is on record?
Its value is -54.4%.

How did the “hERG current change (%, negative = inhibition) at 10uM” value turn out when `O=C(COC(=O)c1cccc(F)c1)NC1CC1` was run?
The value was 41.8%.

Which “hERG current change (%, negative = inhibition) at 10uM” value does the source give for `Cc1nc2c(C)cccc2c2c1COC2` here?
Its value is 7.98%.

For `CS(=O)(=O)c1ccc(Cl)c(NC(=O)C2CC(=O)N(Cc3ccco3)C2)c1` (centres unmarked), which “hERG current change (%, negative = inhibition) at 10uM” value is on record?
The value was 9.79%.

How did the “hERG current change (%, negative = inhibition) at 10uM” value turn out when `Cc1c(C)c2ccc(OCC(=O)Nc3cccnc3)c(C)c2oc1=O` was run?
The value was 3.99%.
